Measured values taken from PubChem BioAssay.
Activity calls are given as the source filed them.

Columns and labels:
[1] = tested on: PRMT1 (protein arginine N-methyltransferase 1); test: PRMT1 binders on small-molecule microarrays, primary screen, biochemical, small-molecule microarray, 635 nm fluorescence (AID 1088); settings: small-molecule microarray binding, higher = more signal;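 further: binding of Prmt1 protein to compounds spotted on small-molecule microarray slides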
[2] = yeast growth modulation, basal conditions, primary screen, YJM789 clinical isolate, OD600, 24 h (AID 1089);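 further: growth of clinical yeast isolate S. cerevisiae YJM 789 seeded 1000 cells per well; test concentration not given here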; settings: S. cerevisiae YJM789 growth, higher = more signal, called active from +8 up or from −8 down
[3] = fission yeast growth modulation, primary screen, strain 972, OD600, 24 h, no modulator (AID 1090);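 further: basal condition with compound alone and no growth modifier present; test concentration not given here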; settings: S. pombe 972 growth, higher = more signal, called active from +8 up or from −8 down
[4] = S. cerevisiae growth modulation with rapamycin, primary screen, strain BY4716, OD600, 96 h (AID 1091); settings: higher = more signal, called active from +8 up or from −8 down; further: test concentration not given here
[5] = target: Torsin-1A-interacting protein 2 (Homo sapiens) (UniProt Q8NFQ8); test: LULL1 binders on small-molecule microarray, primary screen, cell lysate, human LULL1 lysate, 635/667 nm fluorescence (AID 1092); settings: hLULL1 lysate binding, 635 nm fluorescence, higher = more signal;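 further: probe is lysate of COS7 cells overexpressing human LULL1; score merges per-feature 667 nm fluorescence with signal-to-noise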
Torsin-1A-interacting protein 2 (Homo sapiens), sequence (Q8NFQ8 whole entry, looked up): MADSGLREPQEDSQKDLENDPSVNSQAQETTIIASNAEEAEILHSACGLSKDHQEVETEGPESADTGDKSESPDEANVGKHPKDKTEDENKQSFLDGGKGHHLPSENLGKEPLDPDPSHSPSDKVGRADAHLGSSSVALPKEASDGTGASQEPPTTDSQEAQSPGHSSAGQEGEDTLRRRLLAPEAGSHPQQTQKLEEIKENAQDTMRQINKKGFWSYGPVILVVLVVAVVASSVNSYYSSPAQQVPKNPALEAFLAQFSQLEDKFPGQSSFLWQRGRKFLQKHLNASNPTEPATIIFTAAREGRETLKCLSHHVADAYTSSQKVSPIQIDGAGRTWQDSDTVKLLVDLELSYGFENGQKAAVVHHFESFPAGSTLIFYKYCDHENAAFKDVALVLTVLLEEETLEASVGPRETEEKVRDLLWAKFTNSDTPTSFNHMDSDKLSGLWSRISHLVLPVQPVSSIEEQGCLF

[6] = E. coli growth modulation, two-sided OD650, primary screen, E. coli filamentation project, strain DRC41, 24 h (AID 1093); settings: OD650, 24 h, higher = more signal, called active from +8 up or from −8 down;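 further: MC1000 strain lacking acrAB efflux and sulA so SOS filamentation is blocked; test concentration not given here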
[7] = small-molecule microarray binders of probe aLefty2, primary screen, biochemical, biotinylated probe, 635/667 nm fluorescence (AID 1094); settings: higher = more signal;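 further: score merges spot fluorescence near 667 nm with spot signal-to-noise ratio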
[8] = tested on: Noggin (protein binding on small-molecule microarray); test: Noggin binders on small-molecule microarray, primary screen, biochemical, 635/667 nm fluorescence (AID 1095); settings: 635 nm fluorescence, higher = more signal;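 further: score merges 667 nm feature fluorescence with signal to noise over triplicate slides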
[9] = target: Neurogenic locus notch homolog protein 3 (Homo sapiens) (UniProt Q9UM47); test: NOTCH3 binders on small-molecule microarray, primary screen, biochemical, 635/667 nm fluorescence (AID 1096); settings: NOTCH3 binding, 635 nm fluorescence, higher = more signal
Neurogenic locus notch homolog protein 3 (Homo sapiens), sequence (Q9UM47 whole entry, looked up): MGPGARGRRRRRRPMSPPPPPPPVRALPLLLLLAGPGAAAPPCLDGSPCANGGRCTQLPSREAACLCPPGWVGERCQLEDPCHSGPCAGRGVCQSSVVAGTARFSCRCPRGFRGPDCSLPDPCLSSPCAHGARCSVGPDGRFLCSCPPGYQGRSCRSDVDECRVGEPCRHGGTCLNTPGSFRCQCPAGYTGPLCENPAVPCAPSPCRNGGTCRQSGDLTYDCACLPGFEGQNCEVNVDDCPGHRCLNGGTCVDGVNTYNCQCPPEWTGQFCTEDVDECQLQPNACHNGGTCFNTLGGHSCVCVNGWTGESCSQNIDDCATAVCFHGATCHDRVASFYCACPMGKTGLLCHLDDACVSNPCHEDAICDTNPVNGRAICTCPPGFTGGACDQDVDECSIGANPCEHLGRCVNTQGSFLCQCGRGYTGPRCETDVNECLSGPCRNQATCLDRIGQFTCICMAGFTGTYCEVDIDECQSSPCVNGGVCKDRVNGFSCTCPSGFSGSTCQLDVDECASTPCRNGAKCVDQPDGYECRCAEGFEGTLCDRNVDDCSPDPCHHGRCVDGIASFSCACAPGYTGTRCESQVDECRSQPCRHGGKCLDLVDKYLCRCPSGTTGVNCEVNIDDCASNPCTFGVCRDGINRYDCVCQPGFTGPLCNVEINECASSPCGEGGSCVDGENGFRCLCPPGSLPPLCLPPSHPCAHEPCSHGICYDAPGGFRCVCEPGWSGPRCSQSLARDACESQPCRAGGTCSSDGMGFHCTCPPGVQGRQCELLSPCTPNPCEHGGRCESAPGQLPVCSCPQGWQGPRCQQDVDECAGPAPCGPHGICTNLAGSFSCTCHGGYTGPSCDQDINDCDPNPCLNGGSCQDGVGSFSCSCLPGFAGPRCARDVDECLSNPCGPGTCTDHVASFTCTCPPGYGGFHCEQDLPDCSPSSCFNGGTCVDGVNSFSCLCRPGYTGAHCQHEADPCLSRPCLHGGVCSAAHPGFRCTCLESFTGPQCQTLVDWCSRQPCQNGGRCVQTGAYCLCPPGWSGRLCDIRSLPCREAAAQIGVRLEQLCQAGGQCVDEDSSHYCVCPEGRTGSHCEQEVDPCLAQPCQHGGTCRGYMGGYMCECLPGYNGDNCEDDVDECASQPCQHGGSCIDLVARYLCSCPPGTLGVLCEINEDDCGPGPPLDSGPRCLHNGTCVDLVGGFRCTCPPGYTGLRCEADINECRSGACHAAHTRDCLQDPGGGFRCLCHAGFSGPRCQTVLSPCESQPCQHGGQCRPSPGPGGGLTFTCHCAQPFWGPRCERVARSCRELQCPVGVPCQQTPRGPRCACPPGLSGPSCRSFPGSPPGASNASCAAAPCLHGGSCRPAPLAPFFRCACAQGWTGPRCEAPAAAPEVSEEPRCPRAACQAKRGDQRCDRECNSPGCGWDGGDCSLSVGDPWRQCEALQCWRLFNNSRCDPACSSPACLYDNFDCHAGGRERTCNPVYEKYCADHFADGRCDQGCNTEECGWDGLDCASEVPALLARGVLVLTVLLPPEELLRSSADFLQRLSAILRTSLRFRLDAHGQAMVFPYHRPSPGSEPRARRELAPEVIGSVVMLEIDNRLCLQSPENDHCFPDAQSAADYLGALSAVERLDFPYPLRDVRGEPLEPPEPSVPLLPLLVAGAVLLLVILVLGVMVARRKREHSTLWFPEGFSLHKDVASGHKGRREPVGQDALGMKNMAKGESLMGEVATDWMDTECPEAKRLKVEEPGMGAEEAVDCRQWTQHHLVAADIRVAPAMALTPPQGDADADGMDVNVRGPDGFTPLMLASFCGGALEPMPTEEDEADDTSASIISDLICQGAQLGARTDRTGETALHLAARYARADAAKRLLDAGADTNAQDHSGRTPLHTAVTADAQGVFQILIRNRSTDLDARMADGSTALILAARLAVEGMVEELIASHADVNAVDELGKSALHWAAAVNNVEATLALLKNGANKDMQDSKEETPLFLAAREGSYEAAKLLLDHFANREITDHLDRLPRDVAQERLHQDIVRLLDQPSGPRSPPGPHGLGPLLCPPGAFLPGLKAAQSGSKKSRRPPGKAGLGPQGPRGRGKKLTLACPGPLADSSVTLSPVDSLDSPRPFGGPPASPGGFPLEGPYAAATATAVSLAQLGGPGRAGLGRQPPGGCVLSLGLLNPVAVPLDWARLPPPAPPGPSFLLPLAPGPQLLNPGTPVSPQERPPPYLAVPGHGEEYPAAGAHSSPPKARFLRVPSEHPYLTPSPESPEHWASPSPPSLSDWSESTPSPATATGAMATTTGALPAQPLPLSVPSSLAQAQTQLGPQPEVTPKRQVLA

[10] = small-molecule microarray binders of probe aEGFR, primary screen, biochemical, biotinylated probe, 635/667 nm fluorescence (AID 1097); settings: higher = more signal;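 further: probe is a biotinylated anti-EGFR antibody binding compounds printed on slides; score combines fluorescence near 667 nm and signal to noise of each spot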
[11] = tested on: Plasmodium falciparum Sir2 (PF13_0152, Sir2A); test: pfSir2 binders on small-molecule microarrays, primary screen, biochemical, small-molecule microarray, 635 nm fluorescence (AID 1098); settings: small-molecule microarray binding, fluorescence 635 nm; higher = more signal;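 further: score merges spot fluorescence intensity with its signal-to-noise ratio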
[12] = small-molecule microarray binders of probe aDKK1, primary screen, biochemical, biotinylated probe, 635/667 nm fluorescence (AID 1099); settings: higher = more signal;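 further: score merges 667nm spot fluorescence with signal to noise across triplicate slides; reference of the scale not given here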
[13] = small-molecule microarray binders of probe aCHRDL2, primary screen, biochemical, biotinylated probe, 635/667 nm fluorescence (AID 1100); settings: higher = more signal
[14] = splicing luciferase reporter signal modulators, primary screen, spliceosome inhibition project, cell-based, HEK293, splice +/- reporter (AID 1101); settings: luminescence, 24 h, higher = more signal, called active from +8 up or from −8 down;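 further: HEK293 cells carrying a splicing-competent luciferase reporter gene; test concentration not given here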
[15] = target: Fibroblast growth factor 10 (Homo sapiens) (UniProt O15520); test: FGF10 binders on small-molecule microarrays, primary screen, biochemical, small-molecule microarray, 635 nm fluorescence (AID 1102); settings: FGF10 binding, fluorescence 635 nm, higher = more signal
Fibroblast growth factor 10 (Homo sapiens), sequence (O15520 whole entry, looked up): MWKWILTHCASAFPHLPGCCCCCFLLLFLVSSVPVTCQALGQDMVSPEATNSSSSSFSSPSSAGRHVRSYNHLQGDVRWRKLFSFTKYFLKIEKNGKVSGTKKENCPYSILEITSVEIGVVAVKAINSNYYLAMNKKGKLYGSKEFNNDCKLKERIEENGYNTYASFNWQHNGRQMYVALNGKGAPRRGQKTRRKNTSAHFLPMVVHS

[16] = tested on: glycogen synthase kinase-3 (GSK3A per assay name; protocol says GSK3B); test: GSK3 binders on small-molecule microarrays, primary screen, biochemical, small-molecule microarray, 635 nm fluorescence, GSK3A (AID 1103); settings: small-molecule microarray binding, fluorescence 635 nm; higher = more signal; further: the record names both GSK3A and GSK3B
[17] = target: Epidermal growth factor receptor (Homo sapiens) (UniProt P00533); test: EGFR binders on small-molecule microarrays, primary screen, biochemical, small-molecule microarray, 635 nm fluorescence (AID 1104); settings: EGFR binding, higher = more signal;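 further: score merges 667 nm emission intensity with spot signal to noise over triplicate slides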
Epidermal growth factor receptor (Homo sapiens), sequence (P00533 whole entry, looked up): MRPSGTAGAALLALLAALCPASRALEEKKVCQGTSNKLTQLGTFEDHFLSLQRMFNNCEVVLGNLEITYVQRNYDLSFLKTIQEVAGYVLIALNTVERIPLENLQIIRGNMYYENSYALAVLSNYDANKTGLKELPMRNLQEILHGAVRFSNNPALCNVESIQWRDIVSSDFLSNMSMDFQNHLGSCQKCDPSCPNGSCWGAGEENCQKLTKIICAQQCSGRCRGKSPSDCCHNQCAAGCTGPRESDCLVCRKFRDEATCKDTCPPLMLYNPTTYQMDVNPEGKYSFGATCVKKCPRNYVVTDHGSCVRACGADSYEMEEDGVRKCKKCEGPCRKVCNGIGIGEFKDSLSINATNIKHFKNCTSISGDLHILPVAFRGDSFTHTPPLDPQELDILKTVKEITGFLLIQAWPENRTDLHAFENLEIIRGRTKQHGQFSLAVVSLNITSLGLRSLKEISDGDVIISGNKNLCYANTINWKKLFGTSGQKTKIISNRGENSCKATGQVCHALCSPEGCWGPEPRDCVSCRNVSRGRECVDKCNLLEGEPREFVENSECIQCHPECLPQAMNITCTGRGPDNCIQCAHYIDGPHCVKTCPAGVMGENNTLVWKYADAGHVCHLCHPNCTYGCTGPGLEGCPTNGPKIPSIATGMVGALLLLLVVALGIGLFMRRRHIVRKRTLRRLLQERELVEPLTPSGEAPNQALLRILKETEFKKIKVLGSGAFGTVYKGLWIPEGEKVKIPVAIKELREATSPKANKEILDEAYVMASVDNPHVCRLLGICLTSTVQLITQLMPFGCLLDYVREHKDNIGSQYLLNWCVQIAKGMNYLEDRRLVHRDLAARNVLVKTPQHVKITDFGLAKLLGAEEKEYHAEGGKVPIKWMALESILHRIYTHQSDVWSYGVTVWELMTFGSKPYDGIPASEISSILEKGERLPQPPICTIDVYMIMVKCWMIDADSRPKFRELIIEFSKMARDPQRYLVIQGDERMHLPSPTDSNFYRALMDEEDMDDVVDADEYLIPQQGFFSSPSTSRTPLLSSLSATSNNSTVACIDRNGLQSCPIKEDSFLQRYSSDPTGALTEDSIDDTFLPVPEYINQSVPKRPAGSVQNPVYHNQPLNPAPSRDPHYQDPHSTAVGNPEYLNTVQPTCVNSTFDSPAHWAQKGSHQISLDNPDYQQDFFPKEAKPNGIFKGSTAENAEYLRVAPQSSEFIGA

[18] = target: Follistatin-related protein 3 (Homo sapiens) (UniProt O95633); test: FSTL3 binders on small-molecule microarrays, primary screen, biochemical, small-molecule microarray, 635 nm fluorescence (AID 1105); settings: FSTL3 binding, higher = more signal;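 further: score merges emission near 667 nm and signal to noise per printed spot across three slides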
Follistatin-related protein 3 (Homo sapiens), sequence (O95633 whole entry, looked up): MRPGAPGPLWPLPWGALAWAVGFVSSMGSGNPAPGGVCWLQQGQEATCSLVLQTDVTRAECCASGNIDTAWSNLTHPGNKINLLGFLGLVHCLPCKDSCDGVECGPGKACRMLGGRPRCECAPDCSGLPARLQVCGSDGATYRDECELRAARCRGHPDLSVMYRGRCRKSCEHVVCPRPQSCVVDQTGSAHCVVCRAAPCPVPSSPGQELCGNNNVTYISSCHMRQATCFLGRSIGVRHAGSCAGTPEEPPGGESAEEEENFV

[19] = target: Dickkopf-related protein 1 (Homo sapiens) (UniProt O94907); test: DKK1 binders on small-molecule microarrays, primary screen, biochemical, small-molecule microarray, 635 nm fluorescence scan (AID 1106); settings: DKK1 binding, higher = more signal;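 further: score merges emission near 667 nm with signal to noise over three replicate slides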
Dickkopf-related protein 1 (Homo sapiens), sequence (O94907 whole entry, looked up): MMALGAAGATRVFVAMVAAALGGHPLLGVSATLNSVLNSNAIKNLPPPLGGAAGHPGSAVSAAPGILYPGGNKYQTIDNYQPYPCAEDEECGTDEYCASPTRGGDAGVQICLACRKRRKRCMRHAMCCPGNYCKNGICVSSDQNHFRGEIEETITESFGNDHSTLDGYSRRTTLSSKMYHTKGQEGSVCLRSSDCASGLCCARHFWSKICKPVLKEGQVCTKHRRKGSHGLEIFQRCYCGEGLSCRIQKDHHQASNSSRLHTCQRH

[20] = tested on: Inhibin beta A chain (activin A); test: INHBA (activin A) binders on microarrays, primary screen, biochemical, small-molecule microarray, 635 nm fluorescence scan (AID 1107); settings: small-molecule microarray binding, higher = more signal;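 further: mouse activin A protein probed at 4.33 µg/mL on printed slides; score merges bound-protein fluorescence near 667 nm with spot signal-to-noise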

Row | SMILES | composite z-score [1] | z-score [2] | z-score [3] | z-score [4] | composite z-score [5] | z-score [6] | composite z-score [7] | composite z-score [8] | composite z-score [9] | composite z-score [10] | composite z-score [11] | composite z-score [12] | composite z-score [13] | z-score [14] | composite z-score [15] | composite z-score [16] | composite z-score [17] | composite z-score [18] | composite z-score [19] | composite z-score [20]
1 | COCCOC(=O)N1C(=O)[C@@]2(c3cc(C#Cc4ccc(OC)cc4)ccc31)[C@H](c1ccc(OCCO)cc1)N1[C@H](c3ccccc3)[C@H](c3ccccc3)OC(=O)[C@H]1[C@@H]2C(=O)N1CCCCCCC1 | 1.49 | -1.32 (inactive) | -0.0066 (inactive) | 3.2 (inactive) | 3.3 | 0.106 (inactive) | 1.45 | 2.09 | 0.955 | 0.882 | 1.7 | 2.22 | 1.36 | -1.58 (inactive) | 0.821 | 1.24 | 0.719 | 1.52 | 1.29 | 1.65
2 | CCOC(=O)C1=CCC(c2cc3ccccc3[nH]2)N(S(=O)(=O)c2ccccc2[N+](=O)[O-])C1 (stereo not given) | 0.659 | -0.134 (inactive) | 1.18 (inactive) | 1.41 (inactive) | 3.07 | -0.424 (inactive) | -0.125 | 0.674 | 0.356 | 0.0357 | 0.984 | 0.225 | -0.006 | -0.365 (inactive) | 0.696 | 0.565 | -0.106 | 0.319 | -0.117 | 0.722
3 | CCCC=C(CCC)[C@@H](NC(=O)c1ccco1)c1ccc(C(=O)OC)cc1 | 0.997 | 1.06 (inactive) | 0.113 (inactive) | 2.22 (inactive) | 3.52 | -0.868 (inactive) | 0.198 | 0.678 | 1.06 | -0.15 | 0.851 | 0.241 | 1.01 | -0.545 (inactive) | 1.08 | 1.3 | 0.0415 | 0.938 | -0.18 | 0.46
4 | COC(=O)[C@@]1(Cc2ccc(F)cc2)[C@H]2c3cc(C(=O)N(C)C)n(CCN4CCOCC4)c3C[C@H]2CN1C(=O)c1ccccc1 | 0.101 | 0.218 (inactive) | 0.323 (inactive) | 0.0727 (inactive) | 2.5 | 0.176 (inactive) | 0.246 | -0.539 | 0.417 | 0.865 | 0.756 | 1.72 | 0.868 | -0.575 (inactive) | 1.03 | 1.12 | 0.045 | -0.265 | -0.431 | 0.84
5 | C=CC[C@]1(C(=O)NCCCOC)N=C(c2ccc(OCCCO)cc2)O[C@H]1c1ccccc1 | 0.36 | -0.193 (inactive) | -0.266 (inactive) | -0.739 (inactive) | 3.29 | 0.753 (inactive) | 0.037 | -0.0071 | -0.0832 | -0.146 | 1.08 | 0.107 | 1.05 | -0.318 (inactive) | -0.418 | 0.94 | -1.69 | -0.0778 | -1.13 | -0.112
